Source: PubChem BioAssay AID1159580 (chemical genetic matrix, 2015)
Hit rate of the full screen: of about 5,500 compounds, about 2,000 (36%) were called active. Not shown: some 18% with an inconclusive outcome. No stated cut-off is given here; in the data, active means normalized growth mostly below about 0.91 (no sharp cut-off); inconclusive means no clear call, values can overlap the other calls; inactive means mostly above about 0.92. Some of the results follow.

Test: chemical genetic growth profiling, strain panel (AID 1159580);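 further: tested at 20 µM; growth read once vehicle control cultures reached saturation at 30 °C; 1 = growth at the plate median or of vehicle wells; lower values mean less growth of the strain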
Details: S. cerevisiae deletion strains, growth OD

Measured: normalized growth

CC12C(=O)OC(=O)C1(C)C1CCC2O1 (stereo unspecified)
active: locus YNL175C, strain NOP13, active compounds read low 0.887 | locus YNL197C, strain WHI3, active compounds read low 0.879 | locus YNL224C, strain SQS1, active compounds read low 0.911 | locus YOR083W, strain WHI5 (second series), active compounds read low 0.85
inactive: locus YAL040C, strain CLN3, active compounds read low 0.905 | locus YCL061C, strain MRC1 (second series), active compounds read low 0.975 | locus YER002W, strain NOP16, active compounds read low 0.925 | locus YJR075W, strain HOC1, active compounds read low 1.04 | locus YNL128W, strain TEP1, active compounds read low 0.954 | locus YPL055C, strain LGE1, active compounds read low 1.05 | locus YPL241C, strain CIN2, active compounds read low 0.967

N[C@@H](CCC(=O)N[C@@H](CCSC(CC(=O)O)C(=O)O)C(=O)NCC(=O)O)C(=O)O (stereo partly specified)
inactive: locus YAL021C, strain ccr4, active compounds read low 0.991 | locus YAL026C, strain drs2, active compounds read low 1 | locus YAL030W, strain snc1, active compounds read low 0.992 | locus YBL061C, strain skt5, active compounds read low 0.989 | locus YBR009C, strain hhf1, active compounds read low 1.03 | locus YBR023C, strain chs3, active compounds read low 0.987 | locus YBR171W, strain sec66, active compounds read low 0.988 | locus YBR231C, strain swc5, active compounds read low 0.993 | locus YBR279W, strain paf1, active compounds read low 0.996 | locus YCL011C, strain gbp2, active compounds read low 0.995 | locus YCL016C, strain dcc1, active compounds read low 0.988 | locus YCL061C, strain MRC1, active compounds read low 1 | locus YCL069W, strain vba3, active compounds read low 0.997 | locus YCR088W, strain abp1, active compounds read low 0.988 | locus YDL005C, strain med2, active compounds read low 0.99 | locus YDL040C, strain nat1, active compounds read low 0.997 | locus YDR001C, strain nth1, active compounds read low 0.994 | locus YDR069C, strain doa4, active compounds read low 0.987 | locus YDR137W, strain rgp1, active compounds read low 0.987 | locus YDR159W, strain sac3, active compounds read low 0.996 | locus YDR195W, strain ref2 0.97 | locus YDR297W, strain sur2, active compounds read low 0.981 | locus YDR334W, strain swr1, active compounds read low 1 | locus YDR335W, strain msn5, active compounds read low 0.996 | locus YDR392W, strain spt3, active compounds read low 1.01 | locus YEL003W, strain gim4, active compounds read low 1.01 | locus YEL037C, strain rad23, active compounds read low 0.994 | locus YEL061C, strain CIN8 (second series), active compounds read low 0.998 | locus YER015W, strain faa2, active compounds read low 0.993 | locus YER016W, strain bim1, active compounds read low 0.978 | locus YER111C, strain swi4, active compounds read low 0.998 | locus YER155C, strain BEM2 (second series), active compounds read low 1.01 | locus YFR010W, strain ubp6, active compounds read low 1.02 | locus YGL167C, strain pmr1, active compounds read low 0.997 | locus YGL173C, strain kem1, active compounds read low 1.01 | locus YGL227W, strain vid30, active compounds read low 0.999 | locus YGL240W, strain doc1, active compounds read low 0.999 | locus YGL253W, strain hxk2, active compounds read low 0.991 | locus YHR013C, strain ard1, active compounds read low 1 | locus YHR027C, strain rpn1, active compounds read low 0.994 | locus YHR030C, strain SLT2, active compounds read low 0.999 | locus YHR079C, strain IRE1, active compounds read low 0.988 | locus YHR142W, strain chs7, active compounds read low 1 | locus YJL092W, strain hpr5, active compounds read low 1 | locus YJL095W, strain BCK1 (second series), active compounds read low 1.02 | locus YJL095W, strain BCK1, active compounds read low 1.01 | locus YJL115W, strain asf1, active compounds read low 1.01 | locus YJL129C, strain trk1, active compounds read low 0.99 | locus YJL154C, strain vps35, active compounds read low 0.992 | locus YJL164C, strain tpk1, active compounds read low 1.01 | locus YJL166W, strain qcr8, active compounds read low 0.994 | locus YJL187C, strain SWE1, active compounds read low 0.992 | locus YJR066W, strain TOR1, active compounds read low 0.997 | locus YKL160W, strain elf1, active compounds read low 0.984 | locus YKR026C, strain gcn3, active compounds read low 0.993 | locus YKR091W, strain srl3, active compounds read low 1 | locus YLL001W, strain dnm1, active compounds read low 1.01 | locus YLL026W, active compounds read low 1 | locus YLL041C, strain sdh2, active compounds read low 1.01 | locus YLR027C, strain aat2, active compounds read low 0.996 | locus YLR113W, strain HOG1, active compounds read low 1 | locus YLR221C, strain rsa3, active compounds read low 1.01 | locus YLR258W, strain gsy2, active compounds read low 1.01 | locus YLR262C, strain YPT6 (second series), active compounds read low 0.992 | locus YLR320W, strain mms22, active compounds read low 1.01 | locus YLR342W, strain FKS1, active compounds read low 0.99 | locus YLR357W, strain rsc2, active compounds read low 0.996 | locus YLR370C, strain arc18, active compounds read low 0.997 | locus YLR384C, strain iki3, active compounds read low 0.964 | locus YML120C, strain ndi1, active compounds read low 0.993 | locus YMR058W, strain fet3, active compounds read low 0.991 | locus YMR125W, strain sto1, active compounds read low 1.01 | locus YMR129W, active compounds read low 0.99 | locus YMR205C, strain PFK2, active compounds read low 1 | locus YMR231W, strain pep5, active compounds read low 0.995 | locus YNL071W, strain lat1, active compounds read low 1.01 | locus YNL183C, strain NPR1, active compounds read low 0.937 | locus YNL209W, strain ssb2, active compounds read low 0.981 | locus YNL248C, strain rpa49, active compounds read low 1.02 | locus YNL322C, strain KRE1 (second series), active compounds read low 0.979 | locus YNR049C, strain mso1, active compounds read low 0.997 | locus YOR001W, strain rrp6, active compounds read low 1.02 | locus YOR070C, strain gyp1, active compounds read low 0.999 | locus YOR080W, strain dia2, active compounds read low 0.982 | locus YOR083W, strain WHI5, active compounds read low 0.985 | locus YOR106W, strain vam3, active compounds read low 0.976 | locus YOR231W, strain MKK1, active compounds read low 0.991 | locus YOR265W, strain rbl2, active compounds read low 0.998 | locus YOR270C, strain vph1, active compounds read low 1.07 | locus YOR290C, strain snf2, active compounds read low 0.994 | locus YPL051W, strain arl3, active compounds read low 1 | locus YPL078C, strain atp4, active compounds read low 0.986 | locus YPL106C, strain sse1, active compounds read low 0.971 | locus YPL240C, strain hsp82, active compounds read low 1.01 | locus YPL256C, strain CLN2, active compounds read low 0.988
